This is part of a sample that, as a whole, favours compounds with a hit. Of some 83,000 tested, about 20% had one in any assay.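 In brief: 96-well plates, 48 h treatment, single concentration, percent growth endpoint.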 Unmarked numbers belong to inactive results. Activity calls are given as the source filed them. The calls were made as follows: active = growth percent below 10; inactive = the rest.
How the values were obtained:
Assay in all cases: NCI-60 one-dose screen, 48 h (100 = growth as untreated, 0 = no growth, -100 = all killed)
Conditions in all cases: 10 µM
[1] = test system: NCI-H23 lung
[2] = test system: NCI-H226 lung
[3] = test system: NCI-H322M lung
[4] = test system: HOP-62 NSCLC
[5] = test system: NCI-H460 lung
[6] = test system: HOP-92 NSCLC
[7] = test system: NCI-H522 lung
[8] = test system: A549/ATCC NSCLC
[9] = test system: 786-0 renal
[10] = test system: COLO 205 colon

| Structure (SMILES) | growth [1] | growth [2] | growth [3] | growth [4] | growth [5] | growth [6] | growth [7] | growth [8] | growth [9] | growth [10] |
| --- | --- | --- | --- | --- | --- | --- | --- | --- | --- | --- |
| COc1cccc2nc(Nc3cccc(NC(=O)c4ccc(CN5CCCN(C)CC5)c(C(F)(F)F)c4)c3)ccc12 | -97.9% (active) | -70.5% (active) | -100% (active) | -74.7% (active) | -83.6% (active) | -83.5% (active) | -67.5% (active) | -75.6% (active) | -84.9% (active) | -56.9% (active) |
| CCCCCCCCCCCCCCCCCCCC(=O)NCCc1c[nH]c2ccc(OC(=O)CCCC(=O)OCCOOCCOOCCOOCCOOCCOOCCOOCCOOCCOOCCOOCCOOCCOOCCOC)cc12 | 59.7% | 52.9% | 109% | 120% | 50.4% | 74.7% | -82.9% (active) | 42.3% | 83.9% | 117% |
| CCN1CCN(c2ccc(NC(=O)Nc3ccc4c(c3F)CCN4c3ccnc(C(=O)NC)c3)cc2C(F)(F)F)CC1 | -79.4% (active) | 95% | 90.5% | -49.3% (active) | -87.6% (active) | 82.3% | 110% | -81.4% (active) | -95.9% (active) | 120% |
| N#C/C(=C\c1ccc(N(c2ccccc2)c2ccccc2)cc1)C(N)=O | 55.9% | -82.6% (active) | 92.9% | 48.9% | 5.51% (active) | 75.5% | 74.5% | 36.3% | 53.9% | 19.7% |
| Cn1cc(-c2cc(N)n3nc(-c4c[nH]c5ccc(Br)cc45)cc3n2)c2cc(Br)cnc21 | -81.5% (active) | -55.3% (active) | 11.7% | -69.2% (active) | 2.27% (active) | -63.2% (active) | -72% (active) | -45.8% (active) | -75% (active) | -90.9% (active) |
| CC1(C)CC[C@]2(C(=O)NCCCNCCCCNCCCN)CC[C@]3(C)C(=CC[C@@H]4[C@@]5(C)Cc6c([nH]c7ccccc67)C(C)(C)[C@@H]5CC[C@]43C)[C@H]2C1 | 83.7% | 71.8% | 101% | 85% | 96.5% | 60.5% | 79.6% | 86.5% | 89.1% | 115% |
| O=C(c1ccc(Cl)cc1)C1[C@H](c2ccc(Br)cc2)[C@@H](c2ccccc2)NC12C(=O)Nc1ccccc12 (stereo not given in full) | -35.9% (active) | -72.4% (active) | 19.9% | -18.9% (active) | -33.8% (active) | -18% (active) | -4.55% (active) | 15% | -4.41% (active) | -88.9% (active) |
| CN1CCN(c2ccc(Nc3nc(NCCCNC(=O)c4ccc(F)cc4)c4sccc4n3)cc2)CC1 | 74.8% | 81.2% | 79.9% | 92.5% | 62.5% | 56.8% | 87.5% | 56.3% | -4.91% (active) | 90.3% |
| CCCCSc1nc(Nc2ccc(/C(C)=N/NC(N)=S)cc2)c(C#N)c(-c2ccccc2)n1 | 23.7% | 4.29% (active) | 59% | 41.1% | 12.1% | -19.7% (active) | 39.6% | 12.8% | 3.01% (active) | 59.6% |
| Cc1cc(C)nc(NS(=O)(=O)c2ccc(N/C(N)=N/c3nccc(-c4ccccc4)n3)cc2)n1 | 57.1% | 49.6% | 75.6% | 70.3% | 76.3% | 43.6% | 76.2% | 63% | 72.1% | 91.1% |
| O=C(Nc1cccc([N+](=O)[O-])c1)Nc1cccc([N+](=O)[O-])c1 | 65.5% | 74.4% | 89.2% | 92.7% | 70.5% | 80.4% | 64.8% | 82.2% | 74% | 121% |
| O=C(Cn1cc(CSc2nnc3oc4ccccc4n23)nn1)Nc1ccc(Br)cc1 | 62.7% | 45.2% | 86.9% | 38.5% | 101% | 32% | 79.5% | 76.5% | 69.6% | 103% |
| O=C(CSc1nnc(-c2c[nH]c3ccccc23)n1-c1ccccc1)Nc1ccc(C(=O)/C=C/c2ccc(Br)cc2)cc1 | 81.3% | 72.5% | 92.1% | 89.4% | 104% | 89.4% | 76.3% | 89.6% | 94.8% | 108% |
| Cc1ccc(C(=O)CSc2nnc(-c3c[nH]c4ccccc34)n2-c2ccccc2)cc1 | 17.3% | -41.3% (active) | 74.9% | 7.8% (active) | 29.3% | -7.56% (active) | 1.43% (active) | 53.3% | -35.4% (active) | 75% |
| CC(=O)NCC1=C(C)C=C2C(=O)[C@](C)(O)C3(CC3)C(C)=C21 | -76.6% (active) | -72.2% (active) | -30% (active) | -54.4% (active) | 4.33% (active) | -14.1% (active) | -64.8% (active) | -50.3% (active) | -40.8% (active) | -81.4% (active) |
| CC1(c2ccccc2)NC(=O)N(CC(=O)Nc2ccc(C(=O)/C=C/c3ccccc3)cc2)C1=O (stereo not given) | 65.5% | 45.7% | 90.2% | 85.9% | 69.4% | 50.7% | 71.4% | 44.3% | 42.6% | 76.4% |
| O=C1Nc2cc(Cl)ccc2/C1=C/c1cccc(OCc2ccc(Br)cc2F)c1 | 28.5% | 37.4% | 54% | 11.1% | 0.927% (active) | 6.98% (active) | -2.73% (active) | 29.7% | 17.9% | 3.13% (active) |
| Cc1ccc2nc(COc3ccc(C(=O)NNC(=S)NCCc4ccccc4)cc3)[nH]c2c1 | 17.2% | 47.2% | 51.7% | 42.4% | 60.4% | 9.55% (active) | 55% | 104% | 61% | 144% |
| CN1CCCN(Cc2ccc(C(=O)Nc3cccc(Nc4ccc5c(O)cccc5n4)c3)cc2C(F)(F)F)CC1 | -82.1% (active) | 57.4% | -72.1% (active) | -69.8% (active) | -85.3% (active) | -51.5% (active) | -83.4% (active) | -61.4% (active) | -74.8% (active) | -64.4% (active) |
| Cc1ccc2nc(-c3ccc(-c4nnc(SCC(=O)Nc5ccc(Br)cc5)o4)cc3)[nH]c2c1 | 50.3% | 62.1% | 80.7% | 72.9% | 14.4% | 91.9% | 62.6% | 89.5% | 84.6% | 87.3% |
| COc1ccc(/C(CSc2nnc(-c3c[nH]c4ccccc34)n2-c2ccccc2)=N/O)cc1 | 41.6% | 18.2% | 36.4% | 45% | 17.3% | 28.2% | 36.5% | 34.2% | 59.7% | 36.3% |
| Nc1cccnc1/C=N/NC(=S)NCCNC(=O)c1ccc(-n2nc(-c3ccccc3O)nc2-c2ccccc2O)cc1 | -1.31% (active) | 2.65% (active) | 19.3% | 22.1% | 37.6% | -2.21% (active) | 4.39% (active) | 15% | -1.51% (active) | 15.1% |
| O=c1cc(-c2ccccc2)oc2cc(OCCCCNCc3ccccc3)cc(O)c12 | -73.7% (active) | 59.6% | 57.5% | 61% | -73.9% (active) | 31.8% | 34.2% | 49.3% | -68.2% (active) | -91.8% (active) |
| CC(=C(c1ccc(OCCN2CCCCC2)cc1)c1ccc(OCCN2CCCCC2)cc1)c1ccccc1 | 47.2% | 82.4% | 60.9% | 10.4% | 41.6% | 8.69% (active) | 64.8% | 33.3% | -35.8% (active) | -83.9% (active) |

Source: PubChem BioAssay (NCI)
